SMN2 splice up = qHTS Assay for Enhancers of SMN2 Splice Variant Expression. 2.8% of 210,000 active. Potency, µM (titrated, usually from 46.1 µM), without a hit: at the highest dose activity change, positive = activation, actives largely listed as activators. AID 1458, 2008. HEK293 SMN2-luciferase splicing reporter, luminescence, 30-36 h; further: % of control where 0% means no effect; nearly all actives have a fitted effect of over 55% in size
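qHTS luciferase splicing reporter: luminescence rises when SMN2 exon 7 is included in transfected HEK293 cells. Compound exposure lasted 30-36 h at 37C, with 4.5 mM final sodium butyrate as control, followed by a ONE-Glo read.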
ELG1 genotox = qHTS screen for small molecules that induce genotoxicity in human embryonic kidney (HEK293T) cells expressing luciferase-tagged ELG1; HEK293T ELG1-luciferase reporter, luminescence, 16 h; Potency, µM (series often up to 46 µM), for inactives: at the highest dose activity change, positive = activation, most hits filed as activators; 1.3% of 330,000 active; AID 504466, 2011; further: % of control where 0% means no effect; nearly all actives have a fitted effect of over 60% in size
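Genotoxic stress is detected as increased luminescence from luciferase-tagged ELG1 in HEK293T cells, measured with ONE-Glo after a 16 hr treatment at 37 °C.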
FLuc modulator = qHTS profiling assay for firefly luciferase inhibitor/activator using purifed enzyme and Km concentrations of substrates (counterscreen for miR-21 project) | Luciferin 4-monooxygenase (Photinus pyralis), P08659 | 6.9% of 360,000 active | Potency, µM (highest dose often 57.5 µM), inactives show at the highest dose activity change, negative = inhibition, actives largely listed as inhibitors | purified FLuc, Km substrates, luminescence inhibition;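 further: plate controls were vehicle for no effect and reference inhibitor for full effect; nearly all actives have a fitted effect of over 55% in size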
Target sequence (P08659 whole entry, looked up): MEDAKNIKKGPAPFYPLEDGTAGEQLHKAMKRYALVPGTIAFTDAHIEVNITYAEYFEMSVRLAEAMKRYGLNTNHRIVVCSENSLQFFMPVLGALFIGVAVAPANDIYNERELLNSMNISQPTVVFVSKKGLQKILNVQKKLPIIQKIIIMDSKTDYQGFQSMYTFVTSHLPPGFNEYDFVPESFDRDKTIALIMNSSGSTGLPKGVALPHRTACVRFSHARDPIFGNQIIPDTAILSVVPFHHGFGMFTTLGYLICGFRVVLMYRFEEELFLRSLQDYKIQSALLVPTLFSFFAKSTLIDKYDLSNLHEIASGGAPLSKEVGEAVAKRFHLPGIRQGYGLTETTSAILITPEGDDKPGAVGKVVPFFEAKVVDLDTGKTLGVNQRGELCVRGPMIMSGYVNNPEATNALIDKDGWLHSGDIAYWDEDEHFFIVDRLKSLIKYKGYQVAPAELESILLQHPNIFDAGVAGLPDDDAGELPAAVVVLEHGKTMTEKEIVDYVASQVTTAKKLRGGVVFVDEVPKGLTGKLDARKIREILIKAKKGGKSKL
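Biochemical qHTS of compounds, final roughly 60 µM downward over six points, against 10 nM purified firefly luciferase using Km concentrations of substrates (10 uM D-luciferin, 10 uM ATP) in Tris acetate pH 7.5 buffer; luminescence output.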
p53 reactivation = qHTS assay for re-activators of p53 using a Luc reporter. H1299 p53-A138V BP100-luciferase reporter, luminescence, 24 h. Potency, µM (titrated, usually from 92.2 µM), inactives show at the highest dose activity change, positive = activation, usual class: activators. 0.063% of 320,000 active. AID 504706, 2011; further: % of control where 0% means no effect; nearly all actives have a fitted effect of over 45% in size
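p53-null H1299 cells stably carrying temperature-sensitive p53-A138V and a BP100-luciferase reporter were pinned with compounds (4-point, 1:5 series) and held 24 hrs at 37 deg C. Luminescence was read 10 min after detection reagent.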
Rab9 prom act = qHTS Assay for Rab9 Promoter Activators; Huh7 Rab9 promoter-luciferase reporter, luminescence, 24 h; Potency, µM (series often up to 9.22 µM), without a hit: at the top dose activation, negative = inhibition, usual class: activators; 2.8% of 320,000 active; AID 485297, 2010; further: % of control where 0% means no effect; nearly all actives have a fitted effect of over 60% in size
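Luciferase signal after 10 min detection reagent at ambient indicates Rab9 promoter upregulation; stably transfected Huh7 cells were treated 24 h with compound in DMSO at 37 °C, 5% CO2.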
NPC1 prom act = qHTS Assay for NPC1 Promoter Activators; Huh7 NPC1 promoter luciferase reporter, 24 h; Potency, µM (highest dose often 9.22 µM), without a hit: at the top dose activation, actives largely listed as activators; 2.4% of 320,000 active; AID 485313, 2010; further: % of control where 0% means no effect; nearly all actives have a fitted effect of over 60% in size
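Quantitative HTS used a cell-based reporter: Huh7 cells stably bearing the NPC1 promoter upstream of luciferase were treated with compounds for 24 h, and promoter activation was read as luminescence.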
* = called active by the depositor; ? = inconclusive; · = no result shown; [ ] = another dose, or the depositor's remark. An excerpt weighted towards active compounds, which were near 7.4% of everything screened. The call rests on the fitted dose curve; in most records, active means well fitted curve in the direction sought with a large enough effect; inconclusive means small, poorly fitted or top-dose-only effect, or another doubt; inactive means no such curve, though single readings can be large; an effect the other way counts as inactive or inconclusive. Potency means the concentration at half of the fitted maximal effect.

SMILES | SMN2 splice up | ELG1 genotox | FLuc modulator | p53 reactivation | Rab9 prom act | NPC1 prom act
CCC1CCc2sc(C(=O)NCc3ccccn3)cc2C1 (centres undefined) | · | ? | 15µM* | ? | 28% | ?
CCNC(=O)c1ccc(CSc2nc3cccnc3n2Cc2ccc(OC)cc2)cc1 | · | · | 21µM* | · | · | ·
C=CCn1c(C)cc(C(=O)COC(=O)c2ccc(N)c([N+](=O)[O-])c2)c1C | 13µM* | 2.6µM* | 3µM* | ? | 1.3µM* | 4µM*
CCOc1ccc(CNC(=O)Cn2nc(C)c3nn(-c4ccc(Cl)cc4)c(C)c3c2=O)cc1OC | · | · | 2% | · | · | ·
Cc1ccc(NC(=O)c2cc3ccccc3oc2=N)cc1 | · | ? | 0.19µM* | 13% | 0.71µM* | 0.45µM*
Cc1c(C)c2c(cc(C)c3c(-c4ccc(Br)cc4)coc32)oc1=O | -8% | · | -6% | · | · | ·
CC1CC(C)CN(C(=O)CNC(=O)c2sc3ccccc3c2Cl)C1 (centres undefined) | · | -1% | ? | 15% | 13% | 5%
Cc1ccc(CC(=O)Nc2c(C(=O)N3CCN(c4ccccc4)CC3)oc3ccccc23)cc1 | · | · | -10% | · | · | ·
CC(C)c1ccc(/C=C2\SC(=O)N(CC(=O)NCCCn3ccnc3)C2=O)cc1 | · | ? | 0.6µM* | ? | 3.5µM* | ?
CC(C)Sc1nc2ccc(Br)cc2[nH]1 | · | ? | 17µM* | 2% | ? | 23%
O=C(Nc1ccc(F)cc1)c1cc2ccccc2o1 | · | 21% | 6.7µM* | -7% | 3.2µM* | 3.5µM*
CCOc1ccc(CCNC(=O)c2ccc3c(=O)n4c(nc3c2)CCCCC4)cc1 | · | -14% | -11% | -3% | -1% | -3%
CC(C)Oc1cccc(C(=O)N/N=C/c2ccoc2)c1 | · | ? | 11µM* | 14% | 24% | 16%
N#C/C(=C\c1ccc(N2CCCC2)c([N+](=O)[O-])c1)c1nc2ccccc2[nH]1 | -11% | 12% | 5.4µM* | 16% | ? | ?
COc1ccc(/C=N/NC(=O)c2ccc3nc[nH]c3c2)cc1 | · | 5% | 21µM* | 4% | 4% | -3%
CC(=O)Nc1ccc(S(=O)(=O)NCc2cn3c(C)csc3n2)cc1 | -57% | 1% | -2% | 1% | 0% | -4%
Cc1csc(NC(=O)c2cc3c(s2)CCCCC3)n1 | 1µM* | 0.21µM* | 0.13µM* | 14% | 0.5µM* | 0.35µM*
COC(=O)c1ccc(Cn2c(SCc3ccc(F)cc3)nc3ccncc32)cc1 | -13% | · | -17% | · | · | ·
O=C(Cn1c(=O)sc2ccccc21)NCc1ccccn1 | 11µM* | 18µM* | ? | 17% | 23% | 22%
O=C(COC(=O)Cc1ccccc1F)Nc1ccc2c(c1)OCCO2 | 7% | -2% | 17µM* | 11% | -1% | 1%
CCCCNc1c(-c2cccc(-c3cc(C(C)=O)cs3)c2)nc2ccc(C)cn12 | · | -16% | 11µM* | -12% | 2% | 12%
CCC(=O)c1ccc(O)cc1 | -17% | 2% | 5% | 4% | -2% | -2%
Cc1[nH]c(N)nc(=S)c1CCC(=O)O | -12%[9.22 µM] | · | · | · | · | ·
Cc1ccc(-n2ncc3c(NNC(=O)c4ccco4)ncnc32)cc1C | · | 27% | ? | -3% | 17% | 8%
COC(=O)CCCC1=CC2=C(c3ccccc3)C(=O)C(C)(OC(=O)C3CCCC3)C(=O)C2=CN1CCCOC(C)C (centres undefined) | 0%[9.22 µM] | · | · | · | · | ·
SMILES | SMN2 splice up | ELG1 genotox | FLuc modulator | p53 reactivation | Rab9 prom act | NPC1 prom act
COc1ccc(CCCc2nnc(SCC(=O)Nc3cccc(C)c3)o2)cc1C | -7% | · | ? | · | · | ·
COc1ccc(C2NC(=O)N(C)C3=C2C(=O)N(c2ccccc2)C3)cc1 (centres undefined) | -2% | · | -8% | · | · | ·
CC1=C(c2ccc(C)c(C)c2)S(=O)(=O)N=C1N1CCC(C(=O)Nc2cccc(F)c2)CC1 | · | · | -5% | · | · | ·
COCc1oc2ccc(NS(=O)(=O)c3ccc(C)cc3)cc2c1C(=O)OC | -12% | · | ? | · | · | ·
C/C(=N\NC(=O)c1ccc(-c2ccccc2)cc1)c1cccc(N)c1 | · | 2% | ? | 2% | 21% | 8%
CCC(C)c1ccc(NC(=O)C2CCCN(c3ncccn3)C2)cc1 (centres undefined) | 8% | -1% | 15µM* | 9% | 1% | 4%
Clc1ccc(-c2csc(N3CCOCC3)n2)cc1 | 18µM* | ? | 11µM* | 19% | 3.2µM* | ?
N/C(=N\OC(=O)CCC1CCCC1)c1ccc(Br)cc1 | · | 17% | ? | 2% | 10% | 10%
COc1ccccc1N1CCN(C(=O)c2nc(SC)ncc2Cl)CC1 | -12% | · | 1% | · | · | ·
Cc1cc(C)cc(N(CC(=O)NCc2ccccc2Cl)S(=O)(=O)c2c(C)noc2C)c1 | -4% | · | 4% | · | · | ·
CCO[Si](CCCN)(OCC)OCC | 4% | · | · | · | · | ·
CCN(c1cccc(C)c1)S(=O)(=O)c1nnc(NC(=O)C2CCCCC2)s1 | · | · | 15µM* | · | · | ·
CCOC(=O)C1CCCN(C2CC(=O)N(c3ccc(N4C(=O)CC(N5CCCC(C(=O)OCC)C5)C4=O)cc3)C2=O)C1 (centres undefined) | 11% | -4% | 4% | -2% | 1% | -3%
O=C(Nc1cccnc1)c1cnn2cccnc12 | 31% | 5% | 4%[2.3 µM] | 9% | 9% | 4%
CCOc1ccc(-c2nc(C#N)c(NCc3ccc4c(c3)OCO4)o2)cc1 | ? | 4% | -15% | ? | 16% | 11%
CNC(=O)COc1ccc(Nc2nnc(-c3ccc(C)c(S(=O)(=O)NC(C)(C)C)c3)c3ccccc23)cc1 | -33% | · | 15µM* | · | · | ·
O=C(COc1ccc(-c2ccccc2)cc1)N/N=C/c1cc(O)ccc1Br | 2%[1.84 µM] | 0% | 11µM* | ? | 1% | 0%
CN(C(=O)c1cc2c(=O)n3ccccc3nc2n1C)C1CCCCC1 | · | 4.6µM* | 12µM* | 7% | 3.2µM* | 2µM*
COc1ccccc1NC(=O)c1c[nH]c2ccccc12 | · | ? | 21µM* | 21% | 26% | ?
CC(Oc1ccccc1)C(=O)N=C1SC2CS(=O)(=O)CC2N1c1ccccc1 (centres undefined) | · | -2%[9.26 µM] | -3% | -2% | 3% | 3%
CC(=O)Nc1ccc(N=Cc2c(O)c(C(=O)Nc3ccccc3)cc3ccccc23)cc1 | -8% | -3% | 0.67µM* | 4% | 22% | 12%
COc1ccc(C(=O)COc2cccc(NC(=O)c3ccco3)c2)cc1 | -10% | -7% | 15µM* | -3% | -1% | -2%

Screening data from PubChem.
